The list is not random: actives were taken first. Their share in the collection is about 2.1%.
Measles CPE: protection of cells from measles virus; Measles virus-infected cells, CPE protection, absorbance; protection (pct of control), % at 4 µM; actives 1.5% (n = 140,000); AID 841; in the data active = protection mostly above about 24%, no sharp cut-off; inactive = mostly below about 26%
HUVEC tox IL1B: toxic to HUVEC cells under IL-1B stimulation; HUVEC cell count loss, Hoechst imaging, IL-1B stimulated; cell count reduction, % at 2 µM; actives 0.41% (n = 94,000); AID 845;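 active = cell count reduction more than 3 SD above the screen-wide mean, cut at about 70% in these data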;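 note: normalized per plate to untreated control cells as the no-loss baseline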
IL1B NFkB inh: blocks IL-1B driven NFkB nuclear translocation in HUVEC cells; HUVEC IL-1B NFkB p65 nuclear translocation imaging; inhibition, % at 2 µM; actives 0.43% (n = 94,000); AID 796;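 active = inhibition above about 30% together with a positive call from visual inspection of the well image, limit read from the data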;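 note: nuclear over cytoplasmic p65 intensity ratio measured by imaging; 0% = IL-1B stimulated DMSO wells and 100% = unstimulated DMSO wells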
IL1B NFkB pot: enhances IL-1B driven NFkB nuclear translocation; AID 819; actives 0.3% (n = 94,000); activation, % at 2 µM; HUVEC IL-1B NFkB p65 nuclear translocation imaging;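 active = activation above 40%, about the mean plus 3 SD, also judged a hit on visual image review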;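 note: percent activation is computed from the nuclear over cytoplasmic p65 intensity ratio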
* hit, by the source's call; ? = inconclusive; . = no result shown.

SMILES	Measles CPE	HUVEC tox IL1B	IL1B NFkB inh	IL1B NFkB pot
C=CCN(CC=C)Cc1c(C)[nH]c2ccc(C(=O)OCC)cc2c1=O	4	-33	-18	18
Cc1cc(C)n2nc(CC(=O)NC3CCCCCC3)nc2n1	34	18	-10	10
Cc1cc(SC(C)C(=O)Nc2ncc(Cl)cc2Cl)nc2ccccc12 (stereo not given)	26*	.	.	.
CCCc1cc(=O)[nH]c(SCC(=O)N2CCN(c3ccc(F)cc3)CC2)n1	8	-28	-2	2
CCc1nnc2n1N=C(c1ccc(OC)cc1)CS2	4	-8	4	-4
C=CCNC(=S)NNC(=O)c1cccn(Cc2ccc(Cl)cc2)c1=O	2	84*	-4	4
CCCOc1cccc(C(=O)Nc2cccnc2)c1	12	-19	-40	40*
CCCCn1nnnc1SCC(=O)Nc1sc2c(c1C#N)CCCC2	17	-69	-24	24
COc1ccc(/C=N/NC(=O)c2nn(-c3ccccc3)c(=O)c3c(N)scc23)cc1	51*	-71	-5	5
Cc1[nH]c2ccccc2c1Cc1n[nH]c(=S)o1	4	13	-46	46*
c1csc(-c2csc3nc(CN4CCOCC4)nc(NCc4ccc5c(c4)OCO5)c23)c1	38	-29	-43	?
Cc1ccc(C(=O)N/C(=C\c2sccc2C)C(=O)NCc2ccco2)cc1	61*	-25	6	-6
CC1CCc2nn(CC(=O)N3CCN(C(=O)c4ccco4)CC3)cc2C1 (stereo not given)	6	-6	-26	26
COc1ccc(-c2[nH]c3ccccc3c2SCCNC(=O)c2ccccc2)cc1	32*	.	.	.
Cc1[nH]c2c(C)cccc2c1CCNC(=O)C1CCCCC1C(=O)OCC(F)(F)F (stereo not given)	4	.	.	.
Cc1ccc(SCc2ccc(C(=O)NCc3ccncc3)cc2)cc1	12	7	6	-6
O=C(O)CCCCCCNS(=O)(=O)c1ccccc1	20	-2	-4	4
CC1=NN(C(=O)c2cc(C)nn2C)C(O)(C(F)(F)F)C1 (stereo not given)	23	.	.	.
O=C(Nc1ccc2nc(-c3ccccc3)[nH]c2c1)c1ccco1	10	-8	-8	8
O=C(O)CCNS(=O)(=O)c1ccc(Oc2ccccc2)cc1	17	-65	-16	16
COc1cc(NC(=O)c2ccccc2)c(OC)cc1NC(=O)CN1CCOCC1	6	-14	-6	6
CC(C)CNC(=O)c1cccc(NC(=O)c2ccco2)c1	22*	-26	4	8
CC(C)n1c(SCCCc2ccccc2)nc2c1c(=O)[nH]c(=O)n2C	24	11	38*	-38
Cc1ccc2oc(=O)c3cnn(CC(=O)N(CCCN4CCOCC4)Cc4ccco4)c3c2c1	41	.	.	.
CS(=O)(=O)Nc1ccc(C(=O)N2CCN(c3ccccc3)CC2)cc1	42*	-13	18	-18
SMILES	Measles CPE	HUVEC tox IL1B	IL1B NFkB inh	IL1B NFkB pot
COc1ccc(CCN(CC(=O)NC2CCCC2)C(=O)CCC(=O)Nc2cc(C)on2)cc1OC	22*	.	.	.
Cc1ccc(Oc2cnc3ccccc3n2)cc1	67*	-72	-8	8
COc1ccc(C2NC(=O)NC(c3ccccc3)=C2c2nc3ccccc3s2)cc1 (stereo not given)	28*	-9	3	-3
CC(C)NC(=O)COC(=O)c1cc(Br)ccc1Cl	52*	.	.	.
CCn1c(SCC(=O)Nc2nc(-c3ccc(C)cc3)cs2)nnc1-c1ccccc1O	32*	-24	-18	17
CCOC(=O)c1sc(NC(=O)CCCn2nc([N+](=O)[O-])c(Cl)c2C)c(C(=O)OCC)c1C	17	.	.	.
O=C(NCc1ccccc1F)c1ccc(S(=O)(=O)Nc2cccc(C(F)(F)F)c2)cc1	31*	.	.	.
Cc1nnc(SC(C)C(=O)Nc2ncc(Cl)cc2Cl)n1Cc1ccccc1 (stereo not given)	13	-2	7	-7
COC(=O)[C@@]1(Cc2ccc(F)cc2)[C@H]2c3cc(C(=O)N4CCCC4)n(CCc4ccccn4)c3C[C@H]2CN1C(=O)c1ccccc1	17	.	.	.
Cc1cc(C)nc(NS(=O)(=O)c2ccc(N/C=C/C(=O)c3ccc(Cl)c(Cl)c3)cc2)n1	44*	.	.	.
Cc1cccc(-c2noc(CN(C(=O)c3ccc4c(c3)OCO4)C(C)C)n2)c1	46*	-19	-16	16
CCc1ccc(/C=C/C(=O)c2ccc(S(=O)(=O)N(C)C)cc2)cc1	6	.	.	.
Cc1ccc2occ(/C=N/O)c(=O)c2c1	4	0	-1	1
CCCCOC(=O)C1=C(C)NC2=C(C(=O)CCC2)C1c1cc(OC)ccc1OC (stereo not given)	3	14	-1	1
CCN(CC)S(=O)(=O)c1cccc(C(=O)N2CC(O)CC2C(=O)O)c1 (stereo not given)	28*	7	-1	1
O=C(C1CC1)N1CCN=C1SCc1ccccc1	41*	.	.	.
O=C(CC1C(=O)NCCN1C(=O)c1ccc(F)cc1)OCc1ccccc1 (stereo not given)	5	92*	-13	13
O=C(NC1CCCCCC1)C1CCN(c2nc3ccccc3o2)CC1	32*	18	-6	7
CCc1cc2c(nc1CC)CCN(CC/C(C)=N/O[C@@H](C)c1cc(-c3c(C)cc(C)cc3C)no1)C2	25*	.	.	.
CC(C)NS(=O)(=O)c1ccc(Oc2ncc(C(F)(F)F)cc2Cl)cc1	8	-22	-4	4
Nc1cccc(Nc2nc(OC(C(F)(F)F)C(F)(F)F)nc(OC(C(F)(F)F)C(F)(F)F)n2)c1	42*	15	-7	7
CCOC(=O)N1CCC(NC(=O)C2CCCCN2S(=O)(=O)c2ccc(F)cc2)CC1 (stereo not given)	34*	-53	-2	2
CCCc1c(C)c2c(C)[nH]nc2oc1=O	4	.	.	.
CCCCCn1c(=O)[nH]c2cc(C(=O)NCCc3ccc(OC)c(OC)c3)ccc2c1=O	38*	-2	1	-1
Cc1ccc(/C=N/n2c(-c3ccncc3)n[nH]c2=S)cc1	16	.	.	.
SMILES	Measles CPE	HUVEC tox IL1B	IL1B NFkB inh	IL1B NFkB pot
CCn1c(SCC(=O)NCc2ccco2)nc2c1c(=O)n(C)c(=O)n2C	2	-7	-18	18
COc1ccc(NC(=O)c2cc(SC)ccc2Cl)cc1	3	.	.	.
O=C(c1ccc(N2CCCC2=O)cc1)N1CCN(c2ccccc2)CC1	14	-31	-44	44*
Cc1cc(N2C(=O)C3CC=CCC3C2=O)cc(C)c1Br (stereo not given)	4	5	12	-12
O=C(Nc1ccc2c(c1)OCCO2)c1ccc(Cl)c([N+](=O)[O-])c1	20*	.	.	.
CC(OC(=O)c1cccs1)C(=O)NCc1ccc2c(c1)OCO2 (stereo not given)	4	8	7	-7
CC(=O)C1=C(C)Nc2ncnn2C1c1ccccc1Cl (stereo not given)	101*	-2	-17	17
CCc1cccc(CC)c1NC(=O)Cn1c(-c2ccccc2Cl)nc2ccccc21	1	.	.	.

From PubChem
